Screens deposited in PubChem BioAssay by National Center for Advancing Translational Sciences (NCATS).
This is one part of a sample in which hits are shown more often than they occur.
Pf Dd2 inh = qHTS Primary assay for Inhibitors of Plasmodium falciparum Dd2 growth in vitro. Potency, µM (series often up to 28.9 µM), hits mostly inhibitors. hit rate 4.3% among 120,000. P. falciparum Dd2 growth, SYBR Green, 72 h; active = well fitted inhibition curve with a large enough effect; note: nearly all actives have a fitted effect of over 65% in size
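Infected erythrocytes (Dd2, 0.3% parasitemia, 2.5% hematocrit final) are added to compound in RPMI-1640/Albumax II medium, grown 72 h at 37C in low oxygen, then lysed with saponin/Triton-X containing SYBR Green and read by fluorescence.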
Large screens that a line does not name were inactive.

Cn1cnnc1CC1CCNCC1	none
CCOC(=O)CC1COCCN1C(=O)c1cn(Cc2ccc(F)cc2Cl)nn1 (stereo not drawn)	none
CC(C)CCNC(=O)N1CCCC(c2noc(COc3ccccc3F)n2)C1 (stereo not drawn)	none
CCOC(=O)c1cnc2c(C)c(Cl)ccc2c1NCCc1ccc(OC)c(OC)c1	none
CCCC1c2nccn2CCCN1C(=O)c1cocn1 (stereo not drawn)	none
CC(=O)N1CCC(C(=O)N2CCC3(CC2)NC(=O)N(c2ccccc2)N3)CC1	none
O=C1[C@@H]2C[C@@H](CN2C(=O)c2ccc(C(F)(F)F)cc2)Oc2ccccc2N1Cc1ccccc1	none
Cc1cc2nc3n(c(=O)c2n1CC(=O)Nc1cccc(Cl)c1)CCCC3	none
O=C(Cn1ncc2c3ccccc3n(Cc3ccccc3F)c2c1=O)NCCCc1ccccc1	none
CN(Cc1cn(-c2ccccc2)nn1)Cc1noc2c1CCCC2	none
CCn1cc(S(=O)(=O)N2CCCCCCN(C)C(=O)[C@@H]3CCC[C@@H]32)cn1	none
CN(C)S(=O)(=O)N1CCCC(c2nnc(CN3CCCCC3)n2C)C1 (stereo not drawn)	none
COc1ccccc1N1CCN(c2ncc3c(n2)CCN(Cc2ccccc2C)C3)CC1	none
CCOc1ccc2c(n1)CCN(C(=O)c1ccc(OC)cc1)C2	none
Cc1cnc(C2CC2)n1CCN	none
Cc1ccc(NC(=O)N2CCC(CCNC(=O)c3n[nH]c4ccccc34)CC2)cc1F	Pf Dd2 inh 4µM
O=C(C1CC1)N1CCC(N2CC3CC(C2)[C@H]2CCCC(=O)N2C3)CC1 (stereo partly drawn)	none
Cc1cccn2c(Nc3ccc4c(c3)OCCO4)c(-c3ccc(Br)o3)nc12	Pf Dd2 inh 8.9µM
CCC1(C(=O)NCc2cccc(C(F)(F)F)c2)CCCCC(=O)N1 (stereo not drawn)	none
CN(C)c1ccc(NC(=O)Cn2cc(S(=O)(=O)Cc3ccccc3Cl)c3ccccc32)cc1	Pf Dd2 inh 7.9µM
CC(C)(C)OC(=O)N1CCC(c2c(C(=O)Nc3ccc4c(c3)OCCO4)cnn2-c2ccc(F)cc2F)CC1	Pf Dd2 inh 3.98µM
CC(=O)N1CCc2c(sc3c2c(=O)n(-c2ccccc2)c(=O)n3CC(=O)Nc2ccccc2)C1	none
COc1cc2c(cc1CN1CCC3(CCCNC3)C1)OCCCO2 (stereo not drawn)	none
Cc1nn(-c2ccc(F)cc2)c(C)c1[C@@H]1C=C[C@@H](NS(=O)(=O)c2cccs2)C1	none
CCOc1ccc(C(=O)Nc2ccc3nc(SCC(=O)N(C)c4ccccc4)sc3c2)cc1	Pf Dd2 inh 8.9µM
Cc1cn2nc(C(=O)NCCc3cccs3)cc2c(N2CCCC2)n1	Pf Dd2 inh 7.08µM
COC(=O)c1ccc(NC(=O)c2cnc(-c3ccc(C)cc3)nc2-c2ccncc2)cc1	none
O=C(C[C@@H]1O[C@H](CNC(=O)c2cccc(F)c2)[C@@H](O)[C@H]1O)Nc1ccccc1	none
Cc1cc(C)c(S(=O)(=O)N2CC(c3nc(-c4ccncc4)no3)C2)c(C)c1	none
COc1ccc(C(=O)N2CCC(n3cc(-c4nc(C(C)C)no4)nn3)C2)cc1 (stereo not drawn)	none
COc1cc(-c2ccnc3nc(C4CCC4)nn23)cc(OC)c1OC	none
COCCN1CCCCCC(O)c2cc(C(=O)NCCN3CCOCC3)ccc21 (stereo not drawn)	none
O=C(CC(c1ccc(F)cc1)c1cn(Cc2ccccc2)c2ccc([N+](=O)[O-])cc12)N1CCOCC1 (stereo not drawn)	Pf Dd2 inh 0.18µM
COc1ccc(-c2nnc(C[C@@H]3C[C@@H](C(C)C)[C@H](CN(C)CCc4ccccn4)C=C3C)o2)cc1	Pf Dd2 inh 11µM
O=C1c2c(nc(COc3ccc4c(c3)OCO4)n2Cc2ccccc2)NCCN1CCOc1ccccc1	none
CC(C)c1ccc(CN(Cc2ccco2)c2cnc(S(C)(=O)=O)nc2C(=O)Nc2ccc(F)cc2)cc1	Pf Dd2 inh 11µM
COCCn1c(CN2C(=O)N(C)C(=O)C2(C)C)nnc1C1CC(N)C1 (stereo not drawn)	none
O=C1NCCCCCCN(Cc2ccncc2)[C@@H]2CN(C(=O)c3cccnc3)CC[C@@H]12	none
Cc1noc(-c2cn(C3CCCN(C(=O)c4cccc(OC(F)(F)F)c4)C3)nn2)n1 (stereo not drawn)	none
COc1ccc(-c2cn3cccnc3n2)cc1NC(=O)c1cc(C)cc(C)c1	Pf Dd2 inh 13µM
CCOC(=O)c1ccc(N2C(=O)c3n[nH]c(-c4cccs4)c3C2c2ccc(C)cc2)cc1 (stereo not drawn)	none
Cc1ccc(-n2ncc(C(=O)N3CCCCC3)c2C2CCN(C(=O)OC(C)(C)C)CC2)cc1C	none
CCCn1c2ccccc2c2cnn(CC(=O)NCCN(CC)CC)c(=O)c21	none
CC(C)CCN(C1CCOCC1)C1CCN(C(=O)c2ccc(F)cc2)CC1	none
Cc1ccc(-c2nc3ncccn3c2Nc2ccc3c(c2)OCCO3)cc1	none
CC(=O)NCCNC(=O)C[C@@H]1CCNC[C@@H]1Cc1cc(-c2ccccc2)on1	none
NCc1cccc(-c2cc(F)cc(F)c2)c1	Pf Dd2 inh 10µM
Cn1nc2n(c1=O)CCN(C(=O)CCCc1nc3ccccc3s1)CC2	none
COc1cc2c(cc1OC)C(COc1ccc(F)cc1)N(C(=O)C(C)C)CC2 (stereo not drawn)	none
CCNC(=O)N1CCC(Oc2ccccc2-c2nc(-c3cnccn3)no2)C1 (stereo not drawn)	none
Cc1cc(C)c(CNC(=O)c2nc(-c3ccccc3C)cc3c2ccn3C(C)C)c(=O)[nH]1	none
COc1ccc(-c2cccc(COc3cnc4c(ccn4CC(=O)O)c3)c2)c(C)c1	none
CCc1cc2c(-c3ccccc3)cc(=O)oc2c2c1OCN(Cc1ccc(F)cc1)C2	Pf Dd2 inh 3.55µM
COC(=O)N(C)C1CCCc2ccccc21 (stereo not drawn)	none
Cc1cn2nnc(C(=O)NCCCc3ccccc3)c2c(=O)[nH]1	none
CCN(CC1CCOCC1)C(=O)Cc1cnc2c(C)cccn12	none
Cc1nc(C)c(C(=O)NC2CC(c3nnc(Cn4ccnc4)n3C)C2)s1 (stereo not drawn)	none
COC[C@H]1CCCN1[C@@H]1[C@H](O)[C@H](CO)O[C@@H]1CN(Cc1cccc(Cl)c1)Cc1cccc(Cl)c1	Pf Dd2 inh 0.708µM
Cc1cccc(-c2ocnc2C(=O)N2CCC3(CC2)CC(O)CCO3)c1 (stereo not drawn)	none
CN1[C@@H](CCC(=O)NCc2ccco2)CNC(=O)[C@@H]2[C@H]1CCN2Cc1ccccc1	none
CCC(=O)N1CCc2cc(Br)cc(S(=O)(=O)N3CCCC(C(=O)NCc4ccc(C)cc4)C3)c21 (stereo not drawn)	none
Cc1ccc(CNC(=O)N2CCC(c3noc(-c4ccccc4)n3)C2)cc1 (stereo not drawn)	none
Cc1cc(-c2cnc(Nc3ccc(F)cc3)c3c2CCO3)ccn1	none
O=[S+]1([O-])NCC2(CCN(CC3CCCCC3)C2)Nc2ccccc21 (stereo not drawn)	Pf Dd2 inh 4.5µM
COc1ccc(NC(=O)O[C@@H]2C=C[C@H](c3c(C)nn(-c4ccccc4C)c3C)C2)cc1	none
O=C1Nc2ccc(-c3ccccc3)cc2C(=O)N2CCN(C(=O)c3cccs3)C[C@H]12	none
Cc1nc2c(c(-c3ccc(O)cc3)n1)CN(Cc1cccnc1)CCC2	none
CCS(=O)(=O)N1C[C@@H](Oc2ccccc2)C[C@H]1C(=O)NC	none
CN(Cc1ccc(-c2ccccc2)cc1)Cc1cccc(F)c1	none
COCCCNC(=O)[C@@H]1Cc2cn(Cc3nccn3C)c3cccc(c23)[C@H](CC(C)C)N1	none
Cc1ncc2n1C(=O)N(C1CCN(Cc3ccncc3)CC1)C2	none
